# In PubChem BioAssay AID485317 (Broad Institute, 2010):
# About 11,000 (3.8%) of roughly 290,000 compounds were called active. Shown is part of a subset that was picked to be rich in actives. Unmarked numbers belong to inactive results.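 The calls were made as follows: active = mean replicate inhibition above about 79%, with every replicate also reaching it (limit read from the data); inconclusive = only one of the two criteria met; inactive = mean below limit and not every replicate reaching it.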
# Target: FAD-linked sulfhydryl oxidase ALR (Homo sapiens) (UniProt P55789)
# Sequence (P55789 whole entry, looked up): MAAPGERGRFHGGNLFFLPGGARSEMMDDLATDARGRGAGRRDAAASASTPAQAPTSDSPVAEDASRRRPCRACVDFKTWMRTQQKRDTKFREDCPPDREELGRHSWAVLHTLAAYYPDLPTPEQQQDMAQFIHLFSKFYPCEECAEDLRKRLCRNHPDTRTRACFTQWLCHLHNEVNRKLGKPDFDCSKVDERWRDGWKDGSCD
# Assay: ALR-catalysed DTT oxidation blockers – biochemical, H2O2 detection, HRP-luminol luminescence, single point, primary screen (AID 485317)
# Conditions: purified ALR, active compounds read high, concentration not given here
row,SMILES,inhibition
1,Cc1nn(Cc2ccccc2)c(C)c1CNC(=O)c1ccc(F)c(S(=O)(=O)N2CCOCC2)c1,-0.911%
2,CCCCCC(=O)N1CCN(S(=O)(=O)c2ccc3c(c2)OCCCO3)CC1,1.7%
3,CN(c1ccccc1)c1ccc(/C=c2\s/c(=C(/C#N)C(=O)C(C)(C)C)n(Cc3ccco3)c2=O)cc1,-25.2%
4,Cc1ccc(NC(=O)C/C(N)=N/O)cc1Cl,-7.95%
5,Cc1cccc(-c2nc(Nc3ccc(O)cc3)c3ccccc3n2)c1,6.09%
6,O=C1[C@H]2[C@@H](c3ccc(F)cc3)N3C(=O)N(c4ccc(C(F)(F)F)cc4)C(=O)[C@@]3(Cc3ccccc3)[C@H]2C(=O)N1C1CCCCC1,2.08%
7,COc1ccc(C(=O)OCC(=O)c2cc(C)n(CC3CCCO3)c2C)cc1[N+](=O)[O-] (stereo not given),-3.78%
8,Cc1ccc(NC(=O)N2CCC(c3nc4c(nnn4Cc4c(F)cccc4Cl)c(=O)[nH]3)CC2)cc1,-5.17%
9,CN(C)/C=C1/C(=O)Nc2ccccc21,98.8% (active)
10,O=C(c1cc(-c2ccc(O)cc2)on1)N1CCCc2ccccc21,98.8% (active)
11,NC(=O)c1oc2ccccc2c1NC(=O)Cc1ccccc1,-7.38%
12,CC(=O)Nc1ccc(S(=O)(=O)Nc2ccc(N3CCCCC3)cc2)cc1,99.4% (active)
13,CCCc1cc(=O)[nH]c(SCC(=O)Nc2ccc(C(=O)Nc3ccccc3OC)cc2)n1,-0.142%
14,Cc1ccc(CNC(=O)c2ccc(CS(=O)Cc3cccc(Cl)c3)o2)cc1 (stereo not given),92.3% (active)
15,Clc1ccc2nc(CSc3ccccc3)cn2c1,98.9% (active)
16,Cn1c(SCC(=O)Nc2nccs2)nnc1-c1cccnc1,2.9%
17,OCCNc1nc(Nc2ccc(Cl)c(Cl)c2)nc2ccccc12,19.6%
18,COc1ccc(Nc2ccc([N+](=O)[O-])cn2)cn1,-22.9%
19,COc1cc(OC)cc(C(=O)N[C@H](C(=O)NNC(=O)c2ccc(Br)cc2)C(C)C)c1,-9.81%
20,O=C(CCCOc1ccccc1)NNC(=O)c1ccc(Cl)cc1,3.44%
21,CN1c2ccc([N+](=O)[O-])cc2C(C)(C)C12C=Cc1cc(C(=O)O)ccc1O2 (stereo not given),97.9% (active)
22,CCC[C@H]1CCCC/C=C\CCCC(=O)OCCN1C(=O)OC(C)(C)C,-2.32%
23,Cc1ccc(S(=O)(=O)Nc2ccc(F)c(S(=O)(=O)N3CCOCC3)c2)cc1,-9.01%
24,C=CCn1c(C2CC(=O)N(c3ccc(C)cc3)C2)nc2ccccc21 (stereo not given),87.3% (active)

row,SMILES,inhibition
1,O=C(c1cccs1)N1CCC(c2nc3ccccc3s2)CC1,98.7% (active)
2,O=C(CN1C2=NCCN2c2ccccc21)c1cccs1,17.3%
3,CCCCN(C(=O)c1ccc2ccccc2c1)c1c(N)n(CCCC)c(=O)[nH]c1=O,-4.16%
4,CCCCn1c(=S)[nH]c2cc(S(=O)(=O)N3CCCCC3)ccc21,9.62%
5,CCOc1ccccc1NC(=O)CCc1ccc(C)o1,99.7% (active)
6,O=C(CN1C(=O)c2ccc([N+](=O)[O-])cc2C1=O)Nc1nnc(C2CC2)s1,-1.72%
7,COc1ccc(Cc2nnc(SCC(=O)N(c3ccccc3)C(C)C)n(N)c2=O)cc1,-4.76%
8,COc1ccccc1N1CCN(C(=O)c2cc3c(-c4ccc(Cl)cc4)nn(C)c3s2)CC1,-109%
9,COCCNC(=O)CCCN1C(=O)c2ccccc2Sc2ncccc21,-3.3%
10,Cc1ccc(-c2nn(-c3cccc(F)c3)cc2CNCCc2ccncc2)o1,-14.7%
11,CSc1ncccc1C(=O)Nc1cccc(S(=O)(=O)N2CCOCC2)c1,-2.48%
12,CCn1c(SCC(=O)Nc2cc(C)c(Cl)cc2OC)nnc1-c1ccco1,98.5% (active)
13,COc1ccccc1N(CCOc1ccccc1)S(=O)(=O)c1ccccc1,-0.946%
14,CC1(c2nnc(Cc3ccccc3)o2)CC(c2ccccc2F)=NO1 (stereo not given),1.62%
15,Cc1ccc(C(=O)N/C(=C/c2cccs2)C(=O)N2CCCCC2)cc1,88.2% (active)
16,CCOC(=O)Cc1csc(NC(=O)CSc2ccc(Br)cc2)n1,-32.4%
17,COC(=O)c1[nH]c2ccc(Br)cc2c1NC(=O)Oc1ccccc1,97.3% (active)
18,CCN(C(=O)COC(=O)Cc1c(F)cccc1Cl)c1c(N)n(Cc2ccccc2)c(=O)[nH]c1=O,-2.58%
19,COc1cc(N=Cc2c(O)[nH]c3ccccc23)cc(OC)c1OC,96.6% (active)
20,N#CCc1c(C#N)c(N)nc(N2CCCC2)c1C#N,6.64%
21,Cc1nccn1CC(=O)N/N=C/c1ccc(O)c(O)c1,99.4% (active)
22,COC(=O)c1ccc(NS(=O)(=O)c2cc3c4c(c2)C(C)C(=O)N4CCC3)cc1 (stereo not given),-2.24%
23,Cc1cc(O)c(Sc2ccccc2)c(=O)o1,-17.8%
24,Cc1cc(C(=O)CC#N)c(C)n1-c1c(C)n(C)n(-c2ccccc2)c1=O,14.7%

row,SMILES,inhibition
1,O=C1CSC(c2ccccc2)N1c1nc(-c2ccc(Cl)cc2Cl)cs1 (stereo not given),-3%
2,COc1cc(OC)cc(C(=O)NNC(=O)CNC(=O)c2ccc(Br)o2)c1,7.85%
3,O=C(O)Cc1ccc(NC(=O)Nc2cccc3ccccc23)cc1,-53.7%
4,CC(C)(C)C(=O)c1cnc(Nc2ccccc2)s1,19.3%
5,Cc1ccc(S(=O)(=O)N2CCN(C(=O)CN3C(=O)NC(C)(c4ccc(Cl)cc4)C3=O)CC2)c(C)c1 (stereo not given),-8.79%
6,CC(C)CN(C(=O)c1ccc2c(c1)OCO2)C1CCS(=O)(=O)C1 (stereo not given),3.07%
7,COC(=O)NNC1=CC(=O)CC(C)(C)C1,5.45%
8,COc1cc(N)c(Cl)cc1C(=O)OCC(=O)c1ccc2c(c1)NC(=O)CO2,1.9%
9,CCC(CO)Oc1cc(NCc2ccccc2)c2ncn(C3CCCC3)c2c1 (stereo not given),15.4%
10,NC1=NC(c2ccc([N+](=O)[O-])cc2)N(c2ccc(F)cc2)C(N)=N1 (stereo not given),-1.48%
11,N#Cc1c(-c2ccc(F)cc2)nc(-c2ccccc2)[nH]c1=O,47.4%
12,S=C(NCC1CCCO1)N1CCN(c2ccc(Cl)c(Cl)c2)CC1 (stereo not given),0.527%
13,Cc1cccc(N2CCN(C(=O)C3CCN(S(=O)(=O)c4cnc[nH]4)CC3)CC2)c1C,0.188%
14,C#CCN(N(C)c1ncc(C(F)(F)F)cc1Cl)S(=O)(=O)c1ccc2ccccc2c1,89.2% (active)
15,CC(C)(C)OC(=O)C[C@@H]1C/C=C\C[C@H](CC(=O)N[C@@H](CO)Cc2ccccc2)C(=O)N[C@H](Cc2ccccc2)COC1=O,-0.505%
16,O=C(COC(=O)Cc1ccccc1F)NNC(=O)c1ccc(Cl)cc1,0.881%
17,CCOC(=O)N1CCN(Cc2nc3c(c(=O)n(C)c(=O)n3C)n2Cc2ccccc2)CC1,-3.2%
18,CN(Cc1c(F)cccc1Cl)C(=O)CNC(=O)c1ccc2c(c1)OCO2,1.35%
19,CC1CCCCC1NC(=O)c1cc(=O)[nH]c2ccccc12 (stereo not given),-38.4%
20,Cc1cs/c(=N\N=C\c2ccc(O)cc2)n1Cc1ccco1,98.6% (active)
21,Cc1ccccc1OCC(=O)NNC(=O)c1ccc(-n2cncn2)c([N+](=O)[O-])c1,-24.1%
22,COCCNC(=O)COc1ccc(C)c(C)c1,11.4%
23,Cc1ccc(Oc2ccc(N)cc2)cc1,98.9% (active)
24,CN1C(=O)c2ccc(NC(=O)c3c(F)c(F)c(F)c(F)c3F)cc2C1=O,-3.79%

row,SMILES,inhibition
1,Cc1csc(NC(=O)CSc2nc(=O)cc(N)n2-c2ccc(F)cc2)n1,91.6% (active)
2,CC(=O)c1c(C)[nH]c(C(=O)CN2C(=O)NC(C)(C)C2=O)c1C,0.194%
3,COc1cccc(C2SCC(=O)N2c2cccc(C)c2)c1OC (stereo not given),-42.2%
4,O=C1C=C(c2cccc(Cl)c2)C[C@@H](c2ccc(F)cc2)C1,-8.67%
5,CCCCCCc1cc2cc(-c3nnc(-c4ccccc4)o3)c(=O)oc2cc1O,1.08%
6,Cn1cccc1C(=O)OCC(=O)c1ccc(Br)s1,0.737%
7,COc1ccc2sc(-c3ccc(S(C)(=O)=O)cc3)c(C#Cc3cncn3C)c2c1,1.35%
8,Cc1ccsc1C(=O)NNC(=O)COc1ccc(Br)cc1,-3.21%
9,CC(C)(C)n1nc(Cc2cccc3ccccc23)c(C#N)c1N,-16.1%
10,O=C(N/N=C/c1c[nH]c2ccccc12)c1ccccc1O,41.8%
11,O=C(CN1C(=O)CSc2ncccc21)N1CCOCC1,-36.7%
12,O=C(COc1ccc(F)cc1Br)NCC1COc2ccccc2O1 (stereo not given),-3.27%
13,COc1cccc(NC(=O)C(Sc2nc3ccccc3c(=O)n2CC(C)C)c2ccccc2)c1 (stereo not given),-3.45%
14,Cc1ccccc1-n1c(SCC(=O)Nc2cccc3ccccc23)nc(O)cc1=O,59.8%
15,CCN(CC)CCCNC(=O)COc1ccc2oc3c(c2c1)CCCC3,83.3% (active)
16,Fc1ccccc1-c1cc2cc3c(cc2cn1)OCO3,0.64%
17,Cc1c(C(=O)N2CCCc3ccccc32)oc2ccccc12,1.77%
18,Cc1cccc(-n2cnc(C(=O)NNC(=S)Nc3ccccc3)c2)n1,47.8%
19,COc1ccc(C(=O)N2CCN(c3ccc(C(C)=O)cc3F)CC2)cc1S(=O)(=O)NC1CC1,2.33%
20,O=C(c1cc(-c2ccco2)nc2ccccc12)N(Cc1nnc(-c2ccc(Cl)cc2)o1)C1CC1,2.44%
21,Cc1ccc(OCc2n[nH]c(=S)n2-c2ccc(C)cc2)cc1,47.3%
22,COC(=O)c1ccc(-c2c(-c3ccccc3)ncc3cc(OC)c(OC)cc23)cc1,1.43%
23,COc1ccc(CN2CCN(C(=O)c3cc(C4CC4)nn3-c3ccccc3)CC2)cc1F,-3.02%
